Assay results published in PubChem BioAssay AID602478 (National Center for Advancing Translational Sciences (NCATS), 2012).
Records with an inconclusive call do not appear. Unmarked numbers belong to inactive results. Active and inactive are the calls of the source. The call rests on the fitted dose curve; in most records, active means well fitted activation curve with a large enough effect; inconclusive means small, poorly fitted or top-dose-only effect; inactive means flat fitted curve, though single readings scatter.

target: Luciferin 4-monooxygenase (Photinus pyralis) (UniProt P08659); test: FLuc inhibitory activity for the follow-up compounds in a cell-based translational read-through assay (72 hour incubation); conditions: GripTite 293 FLucUGA read-through, luminescence; series mostly up to 38.3 µM; activation (luciferase signal increase): at the top concentration
Sequence (P08659 whole entry, looked up): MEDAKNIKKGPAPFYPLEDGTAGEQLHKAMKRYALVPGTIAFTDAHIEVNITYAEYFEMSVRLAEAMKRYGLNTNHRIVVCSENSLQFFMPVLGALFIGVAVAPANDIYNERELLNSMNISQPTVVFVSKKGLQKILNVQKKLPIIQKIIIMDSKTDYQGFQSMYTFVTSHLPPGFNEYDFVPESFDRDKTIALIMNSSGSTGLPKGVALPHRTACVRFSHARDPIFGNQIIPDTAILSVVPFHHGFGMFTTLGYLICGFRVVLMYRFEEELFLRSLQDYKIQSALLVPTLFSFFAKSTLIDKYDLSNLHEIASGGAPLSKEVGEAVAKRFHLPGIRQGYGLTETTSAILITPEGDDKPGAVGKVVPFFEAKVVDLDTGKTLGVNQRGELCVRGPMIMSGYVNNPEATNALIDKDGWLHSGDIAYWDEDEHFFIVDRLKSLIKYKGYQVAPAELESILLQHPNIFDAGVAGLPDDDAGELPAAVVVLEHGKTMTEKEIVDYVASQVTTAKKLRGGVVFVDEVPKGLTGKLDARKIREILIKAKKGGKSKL
From the text: NCGC Assay Overview: Firefly (Photinus pyralis) luciferase is one of the most commonly used transcriptional reporters. It is considered one of the more dynamically responsive reporters - that is, responsive to changes in reporter transcription - as it requires no post-translational modifications and is enzymatically active directly after protein synthesis (Wood, 1998). With no endogenous expression in mammalian cells and without the requirement of external excitation, it offers very little background signal, thus generally providing excellent signal to background for most assays. Previous profiling work to determine the prevalence of compounds that affect FLuc enzymatic activity (PubChem AID 411) identified that ~3% of the MLSMR library (then at ~72K) inhibited FLuc (Auld et al., 2008). […] Of the compounds identified in this profile that inhibited FLuc, 151 compounds were selected for further analysis, in an effort to better understand their mode of inhibiting FLuc. The assay described here was to determine the activity of the compounds in a cell-based firefly luciferase reporter gene assay originally designed to identify compounds that enchanced translational read-through of a FLuc cDNA that contained a premature stop codon (Auld et al., 2009; Auld et al., 2010). Compounds that enhance translational read-through or compounds that stabilize FLuc intracellularly are identified as active compounds in the assay.
NCGC Assay Protocol Summary: Reagents: Transient transfection of FlucUGA construct: TransFast Transfection Reagent (Promega #E2431); FLucUGA construct (refer to Auld et al., 2009) #GripTite 293 MSR Cell Line (Invitrogen #R795-07) #Complete growth media: DMEM (Invitrogen #11965), 10% HIFBS, 0.1mM MEM NEAA, 5mL/L pen-strep (of 5000U/mL stock), 600ug/mL Geneticin #Assay media: DMEM without phenol red (Invitrogen #21063), 5% charcoal-stripped HIFBS (Hyclone #SH30071.03), 0.1mM MEM NEAA In-house detection reagent: 300mM Tris-HCl, 300mM Trizma base, 300mM MgCl, 1% Triton-X100, 5mM DTT, 500uM Coenzyme A trilithium salt (Sigma #C3019),450uM ATP (Sigma #A7699), 1mM D-luciferin sodium salt monohydrate (Biosynth #L8240) Control compounds used were two known firefly luciferase inhibitors (3-(5-(3-chlorophenyl)-1,2,4-oxadiazol-3-yl)benzoic acid and 5-(2-fluorophenyl)-3-phenyl-1,2,4-oxadiazole), and DMSO. Assay Summary: Transient transfection of FlucUGA construct: Day 1: GripTite cells were plated in T175 flasks at a density of 1.75 x 10^7 cells/T175 flask in complete growth media without Geneticin and allowed to grow ON in a 37 degrees Celsius incubator. Day 2: Cells in T175 flask were transfected - with 10ug of DNA and 30uL Transfast in 12mL complete growth media without serum and without Geneticin for 4 hours at 37 degrees Celsius. After incubation, cells were trypsinized, spun down, and resuspended to a concentration of 3.3 x 10^5 cells/mL in assay media. 6uL of cells in assay buffer were dispensed at 2000cells/well (3.3 x 10^5 cells/mL) into Greiner solid-white TC-treated 1536-well plates using a Multidrop Combi (Thermo Fisher Scientific). Plates were incubated for one hour at 37 degree Celsius, 95% humidity, 5% CO2. These assay plates were then treated with 23nL of compound or DMSO using a Kalypsys pin tool, which allows for delivery of a 12-point titration of each compound to the assay plate, with a final compound concentration ranging from approximately ~38uM to 0.2nM. Assay plates were then incubated for 72 hours. After incubation, plates were washed three times with DPBS (7uL/well). After the third wash, 6uL of DPBS was added to each well. 3uL of 3X luciferase detection reagent was then added to each well using a flying reagent dispenser (FRD). After a 15 minute incubation to allow for cell lysis, luciferase activity was measured using a ViewLux CCD imager (PerkinElmer), with an average exposure time of 2-12 seconds.

With `CCOc1ccc2nc(NC(=O)c3ccccc3)sc2c1` the Potency was 1790 nM (active).
With `O=C(O)c1cccc(NC(=O)c2ccc(Cl)c(S(=O)(=O)N3CCCCCC3)c2)c1` the Potency was 283 nM (active).
For `CCn1c(C)nc2cc(-c3nc4n(n3)Cc3ccccc3-4)ccc21`, the Potency was 79.8 nM (active).
With `Nc1ccc(-c2nc3ccc(N)cc3s2)cc1` the Potency was 4000 nM (active).
For `c1ccc2sc(-c3ccc4c(c3)OCO4)nc2c1`, the Potency was 1790 nM (active).
For `Cc1ccc(C(=O)O/N=C(\N)c2ccccn2)c(Cl)c1`, the Potency was 1260 nM (active).
`CCOc1ccc2nc(NC(=O)c3ccoc3C)sc2c1` was tested, and the Potency was 449 nM (active).
In the case of `Cc1ccc(C(=O)Nc2cccc(C(=O)O)c2)cc1S(=O)(=O)N1CCCCC1`, the Potency is reported as 3180 nM (active).
With `CCOc1ccc(C(=O)Nc2ccccc2C(=O)O)cc1` the Potency was 14200 nM (active).
In the case of `COc1ccc2nc(NC(=O)c3ccco3)sc2c1`, the Potency is reported as 634 nM (active).

Compared with `Cc1ccc(NS(=O)(=O)c2ccc(Cl)c(C(=O)Nc3cccc(C(=O)O)c3)c2)cc1`, `Cc1cccc(NS(=O)(=O)c2cccc(C(=O)Nc3cccc(C(=O)O)c3)c2)c1` is lower in “activation (luciferase signal increase)” value: 5.38% for the first, 5.34% for the second.

First: O=C(Nc1ccccc1C(=O)O)c1ccc(NC(=O)C2CC2)cc1
Second: COc1ccccc1C(=O)Nc1ccc(C(=O)Nc2ccccc2C(=O)O)cc1
The “activation (luciferase signal increase)” value of the first is lower: 0.322% for the first, 2.81% for the second.

Going from `O=C(COC(=O)c1ccccc1[N+](=O)[O-])c1ccc2c(c1)OCO2` to `COc1ccccc1C(=O)Nc1ccc(C(=O)O)cc1`, the “activation (luciferase signal increase)” value rises from 3.99% to 6.84%.

First: Cc1ccc(S(=O)(=O)N2CCOCC2)cc1C(=O)Nc1ccccc1C(=O)O
Second: O=C(Nc1ccccc1C(=O)O)c1cccc(S(=O)(=O)N2CCCC2)c1
The “activation (luciferase signal increase)” value of the first is lower: -2.13% for the first, 4.36% for the second.

Going from `O=C(O)c1ccc(NC(=O)c2cccc(NC(=O)c3cccs3)c2)cc1` to `O=C(O)c1ccc(NC(=O)c2ccccc2NC(=O)c2cccc(Br)c2)cc1`, the “activation (luciferase signal increase)” value rises from 4.99% to 10.8%.

Going from `COc1ccc2nc(NC(=O)c3nc(S(=O)(=O)Cc4ccc(C)cc4)ncc3Cl)sc2c1` to `COc1ccc2nc(NC(=O)c3cccc(S(=O)(=O)N4CCOCC4)c3)sc2c1`, the “activation (luciferase signal increase)” value rises from -4.78% to 4.08%.

Compared with `O=C(Cc1ccccc1)Nc1ccccc1C(=O)Nc1ccc(C(=O)O)cc1`, `O=C(Cc1ccc(Cl)cc1)Nc1cccc(C(=O)Nc2ccccc2C(=O)O)c1` is lower in “activation (luciferase signal increase)” value: 9.41% for the first, 1.21% for the second.

Compared with `Cc1c(NS(C)(=O)=O)cccc1-c1nc2ccccc2s1`, `CC(=O)Nc1cccc(-c2nc3ccccc3s2)c1C` is higher in “activation (luciferase signal increase)” value: -0.265% for the first, 6.4% for the second.

Going from `COc1ccc(C(=O)Nc2ccccc2C(=O)N/N=C/c2ccc(O)c(OC)c2)cc1` to `COc1ccc(C(=O)Nc2ccccc2-c2nc3ccccc3s2)c(OC)c1`, the “activation (luciferase signal increase)” value rises from -2.18% to 2%.

First: O=C(O)c1ccc(NC(=O)c2cc(S(=O)(=O)N3CCCCC3)c(Cl)cc2Cl)cc1
Second: COc1ccc(C(=O)Nc2cccc(C(=O)O)c2)cc1S(=O)(=O)N1CCCC1
The “activation (luciferase signal increase)” value of the first is lower: 0.522% for the first, 3.95% for the second.

Compared with `O=C(Nc1ccccc1C(=O)O)c1cccc(C(=O)Nc2ccccc2C(=O)O)c1`, `O=C(O)c1ccc(NC(=O)c2cccc(C(=O)Nc3ccc(C(=O)O)cc3)c2)cc1` is lower in “activation (luciferase signal increase)” value: 2.32% for the first, -0.0974% for the second.

Going from `COc1ccc(Br)cc1C(=O)Nc1ccc(C(=O)O)cc1` to `Cc1ccc(C(=O)Nc2ccc(C(=O)O)cc2)cc1S(=O)(=O)NCc1ccccc1`, the “activation (luciferase signal increase)” value falls from 6.32% to 2.78%.

Compared with `Cc1ccc(S(=O)(=O)N2CCN(C(=O)c3ccccc3-c3nc4ccccc4s3)CC2)c(C)c1`, `Cc1c(NC(=O)C(C)(C)C)cccc1-c1nc2ccccc2s1` is higher in “activation (luciferase signal increase)” value: 1.64% for the first, 16% for the second.

First: CC(C)CC(=O)Nc1cccc(C(=O)Nc2ccccc2C(=O)O)c1
Second: O=C(Nc1ccccc1C(=O)O)c1cccc(S(=O)(=O)Nc2ccc(Br)cc2)c1
The “activation (luciferase signal increase)” value of the first is lower: -2.22% for the first, 4.51% for the second.

Going from `COc1ccc2nc(NC(=O)CCc3nc(-c4ccccc4F)no3)sc2c1` to `O=C(Nc1cccc(-c2nc3ccccc3s2)c1)C1=COCCO1`, the “activation (luciferase signal increase)” value falls from 13.1% to 9.49%.
